Source: PubChem BioAssay (National Center for Advancing Translational Sciences (NCATS))
Only a selection was taken, and hits are over-represented in it overall.
Pf Dd2 inh – inhibitors of Plasmodium falciparum Dd2 growth. P. falciparum Dd2 growth, SYBR Green, 72 h. Potency, µM (doses to about 28.9 µM), without a hit: at the highest dose activity, negative = inhibition, hits mostly inhibitors. hit rate 4.3% among 120,000; active = well fitted inhibition curve with a large enough effect;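 also: plate controls were DMSO vehicle for no effect and reference drug for full effect; nearly all actives have a fitted effect of over 65% in size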
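Readout: SYBR Green fluorescence, 485 nm excitation, 535 nm emission, after ~16 h lysis at 37C. Before that, Dd2-infected red cells (2.5% hematocrit) grew 72 h with compound, 29 uM top final concentration.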
Starred values were filed as active, the others as inactive; [ ] = another dose, or the depositor's remark. Potency is read from the fitted curve at half-maximal effect.

`Cc1cccc(C(=O)N2CC[C@@](C)(O)[C@@H](Cc3ccccc3)C2)c1C` gave Pf Dd2 inh -14.3%.
`COc1ccc(CN2Cc3[nH]nc(-c4ccccc4Cl)c3CC2=O)cc1` gave Pf Dd2 inh inactive.
Cc1cccc(NC(=O)c2c(NC(=O)c3ccco3)sc3c2CCC(C(C)(C)C)C3)c1 (stereo not drawn) was read as Pf Dd2 inh 7.08µM*.
Screening Cc1ccc(CSCC(=O)N2CCN(c3cc(Cl)ccc3C)CC2)cc1 returned Pf Dd2 inh inactive.
For CCc1ccc(CNC(=O)C2CCN(C(=O)c3nnn4c3COC(c3ccc(C)cc3)C4)CC2)cc1 (stereo not drawn) the results were Pf Dd2 inh inactive.
O=C(Cc1ccsc1)N1CCc2n[nH]c(=O)n2CC1 was read as Pf Dd2 inh 60.3%.
Screening N#Cc1ccc(CN2CCC3(CC2)CC(c2cccc(C(F)(F)F)c2)=NO3)cc1 returned Pf Dd2 inh -24.4%.
`COc1ccc(CN2C[C@@H]3C(=O)N(Cc4ccc5c(c4)OCO5)C(=O)[C@@H]3C2)c(OC)c1` gave Pf Dd2 inh inactive.
For CC(C)CCN1CCC(N2CCN(C(=O)c3ccsc3)CC2)C1=O (stereo not drawn) the results were Pf Dd2 inh -14.3%.
For COCCOCC(=O)N1CC(Oc2cccc(-c3nc(C)no3)c2)C1 the results were Pf Dd2 inh inactive[5.79 µM].
`COC[C@H]1CCCN1Cc1nc(C2(O)CCN(Cc3ccc(OC)cc3)CC2)cs1` gave Pf Dd2 inh inactive.
`CCOC(=O)c1cc(-c2ccccc2)n(-c2cccc(C(=O)N(CC)c3ccccc3)c2)c1C` gave Pf Dd2 inh inactive.
Screening CCc1ccc(C2c3c(-c4ccccc4)n[nH]c3C(=O)N2c2ccc(C(=O)O)cc2)cc1 (stereo not drawn) returned Pf Dd2 inh -10.3%.
CC(C)CCN1CC[C@@H]2OCC(=O)N(Cc3c[nH]c4ccccc34)[C@H]2CC1 was read as Pf Dd2 inh inactive.
O=C(NCc1ccc2c(c1)OCO2)c1nc(-c2cccnc2)c2cnccn12 was read as Pf Dd2 inh inactive.
`Cn1cnc(S(=O)(=O)N2CCCC(Cc3noc(C4CC4)n3)C2)c1` (stereo not drawn) gave Pf Dd2 inh -2.7%.
For CCc1ccccc1NC(=O)c1cc(S(=O)(=O)NC2CCCC2)ccc1F the results were Pf Dd2 inh -1.4%.
Screening O=C(NCc1ccc(N2CCOCC2)cc1)C1CCN(c2cnc3nccnc3c2)CC1 returned Pf Dd2 inh inactive.
Screening CN(C)c1ccc(CN2CCOC[C@H]2c2ncc(-c3ccc(F)cc3)[nH]2)cc1 returned Pf Dd2 inh inactive.
`O=C(NCCCN1CCCc2ccccc21)c1ccc(N2CC3CC(C2)[C@H]2CCCC(=O)N2C3)nc1` (stereo partly drawn) gave Pf Dd2 inh 11.2µM*.
COCCn1c(CO)nnc1C1CC(NC(=O)c2cccc(C#N)c2)C1 (stereo not drawn) was read as Pf Dd2 inh -15.3%.
Cc1c(Cl)cccc1Nc1nn2c(=O)c3ccc(C(=O)NCCC4=CCCCC4)cc3nc2s1 was read as Pf Dd2 inh 3.98µM*.
`COc1ccccc1CN1CC(C(=O)NCc2ccncc2)C2(CCOCC2)C1` (stereo not drawn) gave Pf Dd2 inh -9.2%.
COc1ccc(CN2Cc3[nH]nc(-c4ccccc4OC)c3CC2=O)cc1 was read as Pf Dd2 inh -29.1%[44.1 µM].
Screening CN(Cc1ccccc1)Cc1cc(CC2(NCc3ccccc3)COC2)no1 returned Pf Dd2 inh inactive.
For Cn1c(SCC(=O)Nc2nc3ccccc3s2)ncc(C(=O)Nc2ccc(F)cc2)c1=O the results were Pf Dd2 inh 23.8%.
Screening Cc1ccc(-c2ccc3nnc(CNC(=O)C(C)c4ccccc4)n3n2)cc1 (stereo not drawn) returned Pf Dd2 inh -26.4%.
CCOC(=O)CCNC(=O)N1CCC[C@H](n2c(=O)n(CC3CC3)c3cccnc32)C1 was read as Pf Dd2 inh -15.2%.
CN1CCN(c2cc(=O)c3ccnc(N4CCN(c5ccccn5)CC4)c3o2)CC1 was read as Pf Dd2 inh -14.0%[44.1 µM].
OC1(c2nc(Nc3ccc(OC(F)(F)F)cc3)n[nH]2)CCOCC1 was read as Pf Dd2 inh inactive.
Cc1ccc(N2CCC3(CCCN3Cc3ccc4nsnc4c3)CC2)nn1 was read as Pf Dd2 inh 12.6µM*.
For COC(=O)c1c(NC(=O)COc2ccc(Cl)cc2C)sc2c1CCCCC2 the results were Pf Dd2 inh 19.0%.
For CC(C)Oc1cccc2c1c(NC(=O)c1ccn(C)n1)nn2Cc1ccccc1 the results were Pf Dd2 inh 8.91µM*.
For Cc1cccn2c(=O)c(/C=C(\C#N)c3nc4ccccc4s3)c(Oc3ccc(F)cc3)nc12 the results were Pf Dd2 inh 3.16µM*.
Screening O=c1[nH]c(C2CCCN(Cc3cccc4ccccc34)C2)nn1-c1ccc(Cl)cc1 (stereo not drawn) returned Pf Dd2 inh 11.0%.
`COCCN1CCC(CN(Cc2ccncc2)C(=O)c2cnccn2)CC1` gave Pf Dd2 inh -0.4%.
Screening CCOc1ccc(S(=O)(=O)c2c(C(=O)c3ccc(C)c(C)c3)cnc3ccccc23)cc1 returned Pf Dd2 inh 7.94µM*.
`Cc1ccccc1Cn1c(=O)n(CC2CCC(C(=O)N3CCOCC3)CC2)c(=O)c2sccc21` (stereo not drawn) gave Pf Dd2 inh -18.5%.
Screening COC(=O)c1ccc2nc(C[C@@H]3C[C@@H](C(C)C)[C@H](CNC(=O)COCC(=O)O)C=C3C)[nH]c2c1 returned Pf Dd2 inh -14.3%.
Cc1cc(C)cc(C(=O)NC2CCN(c3cc(-c4ccccc4)[nH]n3)C2)c1 (stereo not drawn) was read as Pf Dd2 inh inactive.
CC(=O)Nc1cccc(-c2cc3c(ccn3C)c(C(=O)NCCc3cnc[nH]3)n2)c1 was read as Pf Dd2 inh 5.01µM*.
For Cc1ccc(C#N)c(N2CCCC(c3nccn3CC3CCC3)C2)n1 (stereo not drawn) the results were Pf Dd2 inh inactive.
For O=C1NCc2ccccc2CC12CCCN2Cc1ccc2ccccc2n1 (stereo not drawn) the results were Pf Dd2 inh 5.2%.
For CN1Cc2ccc(NCc3ccccc3)nc2C(C)(C(=O)NC2CCC2)C1 (stereo not drawn) the results were Pf Dd2 inh 3.98µM*.
For COc1ccc(C2=NOC3(CCN(Cc4ccccc4)C3)C2)cc1 (stereo not drawn) the results were Pf Dd2 inh inactive.
Screening CC(C)(CC(=O)O)CC(=O)N[C@H]1CO[C@H]2[C@@H]1OC[C@@H]2n1nnnc1Oc1ccc(-n2cncn2)cc1 returned Pf Dd2 inh 4.2%.
For Cc1noc(C)c1C(=O)N[C@H]1CO[C@H]2[C@@H]1OC[C@H]2OCc1ccccc1 the results were Pf Dd2 inh 9.6%[44.1 µM].
O=C(NC[C@H]1OC[C@@H](NCc2cccs2)[C@@H]1O)c1cccs1 was read as Pf Dd2 inh 22.4%[44.1 µM].
`Cc1ccc(O)c(-c2n[nH]c3c2C(c2ccccc2F)N(Cc2ccco2)C3=O)c1` (stereo not drawn) gave Pf Dd2 inh 4.47µM*.
Screening COCCNC(=O)c1ccc(OC2CCN(Cc3ncc[nH]3)CC2)c(Cl)c1 returned Pf Dd2 inh -22.9%.
Screening COc1cc(OC)cc(-c2onc(C)c2C(=O)NCc2ccc(F)c(F)c2)c1 returned Pf Dd2 inh inactive.
Screening CN(C)c1ccc(Nc2nc3ccccc3n3nnnc23)cc1 returned Pf Dd2 inh 7.94µM*.
For CN(C)C(=O)c1cc(-c2ccc(S(C)(=O)=O)cc2)nc2c1cnn2C the results were Pf Dd2 inh 18.1%.
CCOc1ccccc1CN1CCC2(CCN(C(=O)c3ccc(OC)cc3)CC2)Oc2ccccc21 was read as Pf Dd2 inh -20.1%.
Cc1ccccc1CC(=O)N1C[C@@H](COc2ccccc2)[C@H](C(N)=O)C1 was read as Pf Dd2 inh -11.4%.
For Cc1ccc(C(=O)NC2CCN(c3ccc(=O)n(C)n3)CC2)cn1 the results were Pf Dd2 inh inactive.
CCN1C(C(=O)c2ccccc2)=C(NC(=O)c2ccc(Cl)cc2)c2ccccc2S1(=O)=O was read as Pf Dd2 inh 12.6µM*.
